Activity calls are given as the source filed them. The call rests on the fitted dose curve; in most records, active means well fitted curve in the direction sought with a large enough effect in the repeat runs; inconclusive means weak or mixed curves; inactive means flat fitted curve, though single readings scatter.
test: qHTS assay to test for compound auto fluorescence at 535 nm (green) in HEK293 cells (AID 720680); details: green autofluorescence 485/535 nm; series mostly up to 91.3 µM
From the text: U.S. Tox21 Program National Center for Advancing Translational Sciences [NCATS] NIH Chemical Genomics Center [NCGC] U.S. Environmental Protection Agency [EPA] National Institutes of Environmental Health Sciences [NIEHS] National Toxicology Program [NTP] U.S. Food and Drug Administration [FDA] Tox21 Assay Overview: Compound auto fluorescence often interferes with screening of the compound library against various biological targets and signaling pathways. Some of these compounds may have fluorophoric properties. Such properties may interfere with the assay outputs resulting in false positives and/or negatives. To decrease such complications and ensure the compound activities are relevant in terms of biological response, the Tox21 10K compound library was screened for auto fluorescence. From the fluorophores used as reporter signals in our screening assays, the auto fluorescence equivalencies of compounds against three fluorophores have been evaluated: Triamterene, Fluorescein and Rose Bengal sodium for blue, green and red fluorescence, respectively. The fluorescence intensities were measured using Excitation/Emission wavelengths at 405/460nm, 485/535nm and 540/590nm for blue, green and red labels, respectively. This assay includes the green fluorescence data.
Tox21 Assay Protocol Summary: 2,000 HEK293 cells in 5 uL of culture medium containing 10% dialyzed FBS per well were dispensed into black wall/clear bottom 1536-well plates using a Multidrop Combi Dispenser (Thermo Scientific). The assay plates were incubated for 4-5 hr at 37C to allow cell attachment to the well bottom, followed by the transfer of 23 nL compound or DMSO vehicle by a pintool work station (Kalypsys, San Diego, CA). After the assay plates were incubated overnight at 37C and 5% CO2, fluorescence intensities in the assay plates were measured by an Envision (PerkinElmer, Shelton, CT) plate reader using three labels for measuring blue, green and red fluorescence at […] 460, 535 and 590nm respectively.
On the % scale 0 is the no-effect control and ±100 the full control effect.

| SMILES | outcome | fluorescence, % of fluorescein |
| --- | --- | --- |
| OC(C#CCN1CCCC1)(c1ccccc1)c1ccccc1 | inactive | – |
| Nc1ccc(N)c2c1C(=O)c1ccccc1C2=O | inactive | – |
| CCCCCC[C@@H](O)C/C=C\CCCCCCCC(=O)OC | inactive | – |
| C[C@@H](c1ncncc1F)C(O)(Cn1cncn1)c1ccc(F)cc1F (stereo not given in full) | inactive | – |
| CCO[Si](CCCCl)(OCC)OCC | inactive | – |
| O=[N+]([O-])c1ccc(NCCO)c(OCCO)c1 | inactive | – |
| O=C(OCCCCCCOC(=O)c1ccccc1)c1ccccc1 | inactive | – |
| CCCCCCc1ccc(-c2ccc(C#N)cc2)cc1 | inactive | – |
| CCCCNc1ccc(C(=O)OCCOCCOCCOCCOCCOCCOCCOCCOCCOC)cc1 | – | -0.0088% [at 18.6 µM] (inactive) |
| Nc1ccc(S(=O)(=O)Nc2ccccc2)cc1 | inactive | – |
| Cc1c(N)cccc1[N+](=O)[O-] | inactive | – |
| CC(=O)OC[C@H]1O[C@@H](n2ncc(=O)[nH]c2=O)[C@H](OC(C)=O)[C@@H]1OC(C)=O | inactive | – |
| S=C([S-])NCCNC(=S)[S-].[Mn+2] | inactive | – |
| C[N+](C)(C)CCOC(=O)CCC(=O)OCC[N+](C)(C)C | inactive | – |
| COc1cc2nc(N(C)CCCNC(=O)C3CCCO3)nc(N)c2cc1OC (stereo not given) | – | -0.0302% [at 18.6 µM] (inactive) |
| C=CC(=O)OCCOCCOCCOCCOC(=O)C=C | inactive | – |
| CCC(C)(C)CC | inactive | – |
| O=C1OC(=O)C2C3C=CC(C3)C12 (stereo not given) | inactive | – |
| O=C(Nc1ccccc1)c1ccccc1O | inactive | – |
| CN(C)C(=O)NC1(c2ccccc2)CCN(CC[C@@]2(c3ccc(F)c(F)c3)CN(C(=O)c3ccccc3)CCO2)CC1 | inactive | – |

| SMILES | outcome | fluorescence, % of fluorescein |
| --- | --- | --- |
| C#Cc1cccc(Nc2ncnc3cc(OCCOC)c(OCCOC)cc23)c1 | inactive | – |
| CCC(C)O (stereo not given) | inactive | – |
| CN(C)c1ccc(/C=C/c2ccc([N+](=O)[O-])cc2)cc1 | – | 0.0174% [at 3.72 µM] (inactive) |
| OCCN1CCN(CCCN2c3ccccc3C=Cc3ccccc32)CC1 | inactive | – |
| CC(C)(C)OCC1CO1 (stereo not given) | inactive | – |
| C#C[C@]1(O)CC[C@H]2[C@@H]3CCc4cc(OC5CCCC5)ccc4[C@H]3CC[C@@]21C | inactive | – |
| CCCCO | inactive | – |
| CCCCOC(=O)CCCCCCCC(=O)OCCCC | inactive | – |
| O=C(O)C1(C(=O)Nc2ccc(Cl)cc2Cl)CC1 | inactive | – |
| CCCCCCCCCCO[C@@H]1O[C@H](CO)[C@@H](O)[C@H](O)[C@H]1O | inactive | – |
| O=S(=O)(Oc1ccc(Cl)cc1)c1ccccc1 | inactive | – |
| C[N+]1(C)CCC(OC(=O)C(O)(c2ccccc2)C2CCCC2)C1 (stereo not given) | inactive | – |
| Nc1cccc([N+](=O)[O-])c1 | inactive | – |
| Cc1[nH]c(C)c(Cl)c(=O)c1Cl | inactive | – |
| O=C1c2ccccc2S(=O)(=O)N1CCCCN1CCN(c2ncccn2)CC1 | inactive | – |
| c1ccc(-c2ccccn2)nc1 | inactive | – |
| O=C(O)c1ccc(S(=O)(=O)O)cc1C(=O)O | inactive | – |
| CCOc1ccc(O)cc1 | inactive | – |
| CC(=O)[O][Al][O]C(C)=O | inactive | – |
| COC(C)OC | inactive | – |

Reference: PubChem BioAssay (Tox21)
